Test results reported in PubChem BioAssay (NCI).
The panel holds about 83,000 compounds, 20% with a hit somewhere; the sample as a whole holds those more often.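 Cells were grown in 96-well plates and exposed to the test compound at a single concentration for 48 hours; results are reported as percent growth, with values below 10 considered active.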 A number with no mark means an inactive call. The source made the active and inactive calls.

The compounds below were run on HS 578T breast (assay: NCI-60 one-dose screen, 48 h (100 = growth as untreated, 0 = no growth, -100 = all killed)). Details: 10 µM.
In the case of `CCOC(=O)C1=C(N)N(c2ccccc2)C2=C(C(=O)CC(C)(C)C2)C1c1ccc(Cl)cc1` (stereo not drawn), the growth is reported as 71.9%. In the case of `Brc1ccc(N/N=C/c2c[nH]c3ccccc23)nc1`, the growth is reported as 51.7%. Work on `C=CCn1c(SCC(=O)Nc2ccc(C(=O)/C=C/c3ccccc3)cc2)nnc1-c1c[nH]c2ccccc12` yielded a growth of 70.5%. With `C/C(=C\CSc1ccccc1C(=O)O)CCCC(C)CCCC(C)CCCC(C)C` (stereo not drawn) the growth was 56%. `COc1cc2c(cc1OC)/C(=C\c1sc(Nc3ccc(O)cc3)nc1O)C(C(=O)O)=N2` showed a growth of 31%. In the case of `COc1ccc(Nc2nc(N)n(Cc3cccc(Br)c3)n2)cc1`, the growth is reported as -12.3% (active). With `CC[C@]12C=CCN3CC[C@@]4(c5cc(C#CCNc6ccc(C)c(Nc7nccc(-c8cccnc8)n7)c6)c(OC)cc5N(C)[C@H]4[C@@](O)(C(=O)OC)[C@@H]1OC(C)=O)C32` (stereo partly drawn) the growth was 55.7%. `O=S(=O)(Nc1ncccn1)c1ccc(-n2c(-c3ccc(Br)cc3)nc(-c3ccccc3)c2-c2ccccc2)cc1` was tested, and the growth was 20.4%. For `Cc1ccc2nc(COc3ccc(C(=O)NNC(=S)NC(=O)c4ccccc4)cc3)[nH]c2c1`, the growth was 60.5%. For `N#Cc1c(NC(=O)c2ccc(C(F)(F)F)c(Cl)c2)sc2c1CCC(=O)C2`, the growth was -26% (active). In the case of `CN1CCN(c2ccc(C(=O)/C=C/c3cc(C(F)(F)F)ccc3Cl)cc2)CC1`, the growth is reported as 3.68% (active). For `CN1CCN(Cc2ccc(C(=O)Nc3cccc(Nc4ccc5c(O)cccc5n4)c3)cc2C(F)(F)F)CC1`, the growth was -37.5% (active). `CC(C)(C)c1ccc(NCc2cn(-c3ccc(C(=O)O)cc3)nc2-c2ccc(C#N)cc2)cc1` gave a growth of 37.4%. In the case of `CCOc1ccc(/C=N/NC(=O)Cn2nc(Cc3ccc([N+](=O)[O-])cc3)c3onc(C)c3c2=O)cc1`, the growth is reported as -7.55% (active).

Each compound was assayed on NCI/ADR-RES ovarian in the same assay as above. Details: 10 µM.
`N#Cc1ccc(-c2nn(-c3ccc(C(=O)O)cc3)cc2CNc2ccc(Oc3ccccc3)cc2)cc1` showed a growth of 17.1%. `COc1cc2c(cc1OC)CN(CCCCOc1cc(O)c3c(=O)cc(-c4ccccc4)oc3c1)CC2` showed a growth of 57.4%. For `Cc1cc(=O)oc2cc(OCCCCOc3ccc(/C=C/C(=O)Nc4ccc(F)c(Cl)c4)cc3)ccc12`, the growth was 88.7%. `COc1ccc(CN2[C@@H](C(=O)NCc3ccc(C(=O)NO)cc3)Cc3c([nH]c4ccccc34)[C@@H]2C2CC2)cc1` gave a growth of 69.9%. In the case of `COC(=O)c1c(C(=O)OC)c2n(c1C)[C@@H]([C@@H](C)[C@H]1CC[C@H]3[C@@H]4CCC5=CC(=O)CC[C@]5(C)[C@H]4CC[C@]13C)SC2`, the growth is reported as 7.08% (active). Compound `O=C1CCC(N2Cc3cc(CC(=O)Nc4ccc(N5CCCCC5)cc4)ccc3C2=O)C(=O)N1` (stereo not drawn) has a growth of 25.2%. `Cn1cc(-c2cc(N)n3nc(-c4c[nH]c5ccc(Br)cc45)cc3n2)c2cc(Br)cnc21` was tested, and the growth was -60% (active). `COc1ccc(C(=O)CSc2nnc(-c3c[nH]c4ccccc34)n2-c2ccccc2)cc1` gave a growth of 16.3%. For `CC(C)C1=C[C@@]23CC[C@@H]4[C@](C)(CCC[C@]4(C)C(=O)NCc4ccccc4)[C@H]2C[C@@H]1[C@H]1C(=O)CCC(=O)[C@H]13`, the growth was 74%. `Nc1nc(Nc2ccccc2)nn1Cc1c(Cl)cccc1Cl` showed a growth of 10.6%. `Cc1ccc2nc(COc3ccc(C(=O)NNC(=S)NCCc4ccccc4)cc3)[nH]c2c1` gave a growth of 75.4%. With `COc1cc2c3c(n(CCCn4ccnc4)c(=O)c2cc1OC)-c1nc2c(cc1C3=O)OCO2` the growth was 84.2%. For `Cc1ccc(/C(N)=N/c2sc(-c3ccccc3)nc2-c2ccccc2)cc1`, the growth was 89.9%. `Cc1cccc(NC(=O)CSc2nc3ccc(F)cc3c(=O)n2-c2ccc(Cl)cc2)c1C` gave a growth of 56%. `CCCn1c(=O)c2[nH]c(-c3ccc(OCc4nc5ccc(C)cc5[nH]4)cc3)nc2n(CCC)c1=O` gave a growth of 31.7%. `O=S(=O)(Nc1ncccn1)c1ccc(-n2c(-c3ccccc3)nc(-c3ccccc3)c2-c2ccccc2)cc1` gave a growth of 95.3%. Compound `Cc1ccc(C(=O)NNC(=O)CSc2nc3ccccc3c(=O)[nH]2)cc1` has a growth of 101%. `COc1cc(OC(F)(F)F)ccc1C(=O)Nc1sc2c(c1C#N)CCC(=O)C2` showed a growth of 75.1%. With `COc1ccc(C(=O)Nc2sc3c(c2C#N)CCC(=O)C3)cc1C(F)(F)F` the growth was -44.7% (active).
